This is an account of results in PubChem BioAssay AID1733 (National Center for Advancing Translational Sciences (NCATS), 2009).

Results filed as inconclusive are left out. The source made the active and inactive calls. The call rests on the fitted dose curve; in most records, active means well fitted inhibition curve with a large enough effect; inconclusive means small, poorly fitted or top-dose-only effect; inactive means flat fitted curve, though single readings scatter.

Luciferin 4-monooxygenase (Photinus pyralis), sequence (P08659 whole entry, looked up, canonical isoform): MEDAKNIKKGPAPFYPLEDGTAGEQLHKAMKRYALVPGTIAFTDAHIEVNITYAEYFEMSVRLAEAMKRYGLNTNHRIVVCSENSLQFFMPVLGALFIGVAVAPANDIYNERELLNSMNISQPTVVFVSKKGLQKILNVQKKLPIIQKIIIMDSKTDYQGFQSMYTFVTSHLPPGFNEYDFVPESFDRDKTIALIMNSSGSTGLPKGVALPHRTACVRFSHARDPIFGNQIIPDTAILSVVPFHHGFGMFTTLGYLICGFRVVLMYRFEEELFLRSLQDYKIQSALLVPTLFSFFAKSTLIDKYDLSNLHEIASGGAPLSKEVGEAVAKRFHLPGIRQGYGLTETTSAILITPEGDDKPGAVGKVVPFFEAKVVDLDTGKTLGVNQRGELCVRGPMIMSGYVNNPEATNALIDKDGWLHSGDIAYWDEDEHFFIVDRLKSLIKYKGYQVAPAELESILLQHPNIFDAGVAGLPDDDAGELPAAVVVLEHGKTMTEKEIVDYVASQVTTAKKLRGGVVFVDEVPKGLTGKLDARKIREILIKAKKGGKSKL

The assay concerns the target Luciferin 4-monooxygenase (Photinus pyralis) (UniProt P08659). The assay can be described thus: Counterscreen Assay for Enhancers of SMN2 Splice Variant Expression: Interaction with Luciferase Reporter. Particulars: purified firefly luciferase, luminescence, 5 min; series mostly up to 40.3 µM; activity change, negative = inhibition: at the top concentration. The procedure, abridged: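 Direct luciferase interaction measured as luminescence from britelite plus reagent, added after 5 min room-temperature preincubation of compound with 5 nM purified firefly enzyme in Tris-acetate buffer, pH 7.6, with Mg, BSA and Tween.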
For orientation: Counterscreens check selectivity or assay interference.
For `Cc1[nH]c2ccccc2c1-c1nc(-c2ccc(Cl)cc2)nnc1-c1ccccc1`, the “activity change, negative = inhibition” value was -0.944% (inactive).
As for `FC(F)(F)c1cccc(Oc2nc(-c3ccccc3)nnc2C(F)(F)F)c1`, the Potency is 8.91 µM (active).
As for `C#CCn1c(S(=O)(=O)Cc2ccccc2Cl)nc(-c2ccccc2)c1-c1ccccc1`, the activity change, negative = inhibition was 12% [at 48.7 pM] (inactive).
On to `COc1cccc(NC(=O)CSc2nc3ccccc3nc2N2CCOCC2)c1`, for which the “activity change, negative = inhibition” value is 5.12% [at 51 µM] (inactive).
The same measure, in the same setting: to `O=S(=O)(NC1CCCc2ccccc21)c1cnc[nH]1` (stereo not drawn) belongs 3.43% [at 48.7 pM] (inactive).
The same measure, in the same setting: for `CCC1=Nc2ccccc2-c2nnc(SC)nc2O1` the value was 2.58% (inactive); for `O=C(NCCCNCCCNC(=O)c1ccccn1)c1ccccn1`, -6.78% [at 48.7 pM] (inactive).
For the compound `COc1ccc(OC)c(-c2csc(N3CCC(c4ccccc4)CC3)n2)c1`, the “activity change, negative = inhibition” value is 3.27% (inactive).
